Assay results: the supplement of paper PMC6555819

system: RARg:RXRa (NR concentration 270 nM, RXRa partner concentration 90 nM); experiment: PBM binding z-score (relative to random genomic background probes); higher = stronger binding; sequences stand for … in GC…GCGATTGACAGCGTAGAATGAAGG
Summary of the method: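 Custom Agilent 4×180K protein-binding microarrays carried double-stranded probes. Their 34-nt variable regions held direct-repeat seeds, single-nucleotide variants, half-site ablations and random human genomic background sequences. Arrays were incubated 1 h with ligand-free nuclear receptor dimers in PBS pH 7.4, 2% milk, 0.02% Triton X-100, 1 mM DTT, 0.2 mg/mL BSA and 0.4 mg/ml salmon testes DNA. Antibodies against each partner (one per run) detected binding, and scanned fluorescence was regression-normalized. Binding z-scores use random background probes as reference.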

| Sequence | PBM binding z-score |
| --- | --- |
| CGTGAAAGTTCAAGGTAACGTAACAGAAAGCAGC | 5.05 |
| CCGACTGGGGCAAAGATTACCATACTCAGTACGA | 0.0799 |
| TCTCGGAGGACGCGAAGGTCAGAGCTTTCCAGAG | 2.26 |
| ATATGTAGGTTATCGGGTCAGTCAGTTTGCGCAT | 2.76 |
| CATACTAGGTCACGAAAGGTCAAAGTCGAATGAC | 7.94 |
| TGAATGAGGTTAAAGATCAGGGAACGTGGCGTCG | 2.23 |
| GTACCAAGGTCAATAGGTCGTTGATGAGTAGGCG | 6.58 |
| TGTCAAGGTTCAAAGGTAACGTAAGTATCCACAC | 4.38 |
| TCTAGGTGGTCAAAGGTCACACACTCGAAATGCG | 7.33 |
| ACAGACAGGTGAGGAAGGTAACTCAGGCTATCAT | 0.425 |
| TCGAGTAGGTTAGTCGGGGCACTCAGCCAACATA | 0.0814 |
| CGTCAAATTTCAACTAAGGTAACGTAAAGCACGC | 0.344 |
| AGTCAAAGTTCATCTAGGTTACGTAAGATATGCT | 5.85 |
| AGTCAAAGTTCAGGAAGAGGTAACGTAAAGCACG | 5.33 |
| CAGCCTAGGTTAGGGCCAGTATAGGAGGAACGTT | 0.0888 |
| GCGACTGGGGCATCATCAGGTTACCATAACTTAA | 0.589 |
| TCTTGTAGTTCAATAGAGGTTAAGAAAGTGCGCT | 2 |
| TCTTGTAGATCAGCAGTTTAAGAAAGCTGGCCAA | -0.29 |
| AGAATGAGGTTATTAAGATTAGGGAATTGCGGTC | 1.27 |
| TCGAGTAGGTTAGTCGGGGCTTTCAGCCAACATA | -0.483 |
| GGCACGAGGGCAAGTTGATAGCAGAGTTTGATGG | 1.91 |
| ATAGAAAGGTCGTGAGGTGAGTATACAGAAAGGC | 4.4 |
